# Assay results taken from the supplement of paper PMC3545927.
# Some of the results follow. No count for the full screen is at hand.
# B1: HC1710 (peptide)
# chain: CAMEVCSQHLAGNASASA
# B2: HC21 (peptide)
# chain: CAMEECAQHLAGNASASA
# B3: HC969 (peptide)
# chain: CATLHGPTPLAGNASASA
# B4: FS-2847 (peptide)
# chain: CARYARKIEPAGNASASA
# B5: FS-1809 (peptide)
# chain: CARYHRDAGAAGNASASA
# B6: FS-3262 (peptide)
# chain: CARRKRHISVAGNASASA
# B7: FS-3060 (peptide)
# chain: CARRQRRVPGAGNASASA
# B8: FS-2594 (peptide)
# chain: CARRKRRAPLAGNASASA
# B9: HC1292 (peptide)
# chain: CAEDEREISVAGNASASA
# B10: FS-1808 (peptide)
# chain: CARYARWAGAAGNASASA
# B11: HC39 (peptide)
# chain: CAMEECQQHLAGNASASA
# B12: HC561 (peptide)
# chain: CALALPQRAYAGNASASA
# B13: HC2162 (peptide)
# chain: CAQVVTSTWVAGNASASA
# B14: HC2168 (peptide)
# chain: CAEWVTSTWVAGNASASA
# B15: HC2044 (peptide)
# chain: CAVVCCSISYAGNASASA
# B16: FS-2270 (peptide)
# chain: CARKKRSTKKAGNASASA
# B17: FS-2562 (peptide)
# chain: CARKKRATHSAGNASASA
# B18: FS-1828 (peptide)
# chain: CARKKRREEKAGNASASA
# B19: FS-2395 (peptide)
# chain: CARKKRYDRKAGNASASA
# B20: FS-2964 (peptide)
# chain: CARKKREKKKAGNASASA
# B21: FS-2961 (peptide)
# chain: CARKKRADKKAGNASASA
# B22: HC1758 (peptide)
# chain: CAMEECSQTLAGNASASA
# B23: HC787 (peptide)
# chain: CAVLNPSVAAAGNASASA
# B24: FS-1248 (peptide)
# chain: CAQLGRPKRCAGNASASA
# B25: HC276 (peptide)
# chain: CAREGNASRCAGNASASA
# B26: FS-1047 (peptide)
# chain: CAPKGRPKRAAGNASASA
# B27: FS-847 (peptide)
# chain: CAQGTRFKRAAGNASASA
# B28: HC558 (peptide)
# chain: CAPLLLLLLAAGNASASA
# B29: FS-699 (peptide)
# chain: CAPLKRFKRAAGNASASA
# B30: HC1066 (peptide)
# chain: CAILGGWVAAAGNASASA
# B31: HC2362 (peptide)
# chain: CAEVQCHRPSAGNASASA
# B32: HC1202 (peptide)
# chain: CAWRVSAEEYAGNASASA
# B33: HC1724 (peptide)
# chain: CAMEECSIHLAGNASASA
# B34: FS-3213 (peptide)
# chain: CARTRRCVCVAGNASASA
# B35: FS-2316 (peptide)
# chain: CARTRRSINSAGNASASA
# B36: FS-924 (peptide)
# chain: CAASSRNIRSAGNASASA
# B37: FS-1663 (peptide)
# chain: CAVRSRSIRSAGNASASA
# B38: FS-1937 (peptide)
# chain: CARTRRTSKPAGNASASA
# B39: HC262 (peptide)
# chain: CAVTNDCPNSAGNASASA
# B40: FS-3111 (peptide)
# chain: CARTRRNIDAAGNASASA
# B41: HC2225 (peptide)
# chain: CAEVVTSTLVAGNASASA
# B42: HC2134 (peptide)
# chain: CAEKVVCCSMAGNASASA
# B43: FS-461 (peptide)
# chain: CALSRRSIRSAGNASASA
# B44: FS-1646 (peptide)
# chain: CAMSIRSDRSAGNASASA
# B45: FS-910 (peptide)
# chain: CALDRRSQRSAGNASASA
# B46: FS-308 (peptide)
# chain: CAVHFRSIRSAGNASASA
# B47: FS-2871 (peptide)
# chain: CALSRRSISKAGNASASA
# B48: HC1605 (peptide)
# chain: CALSAFSLHSAGNASASA
# Target: furin, P09958
# Sequence (P09958 whole entry): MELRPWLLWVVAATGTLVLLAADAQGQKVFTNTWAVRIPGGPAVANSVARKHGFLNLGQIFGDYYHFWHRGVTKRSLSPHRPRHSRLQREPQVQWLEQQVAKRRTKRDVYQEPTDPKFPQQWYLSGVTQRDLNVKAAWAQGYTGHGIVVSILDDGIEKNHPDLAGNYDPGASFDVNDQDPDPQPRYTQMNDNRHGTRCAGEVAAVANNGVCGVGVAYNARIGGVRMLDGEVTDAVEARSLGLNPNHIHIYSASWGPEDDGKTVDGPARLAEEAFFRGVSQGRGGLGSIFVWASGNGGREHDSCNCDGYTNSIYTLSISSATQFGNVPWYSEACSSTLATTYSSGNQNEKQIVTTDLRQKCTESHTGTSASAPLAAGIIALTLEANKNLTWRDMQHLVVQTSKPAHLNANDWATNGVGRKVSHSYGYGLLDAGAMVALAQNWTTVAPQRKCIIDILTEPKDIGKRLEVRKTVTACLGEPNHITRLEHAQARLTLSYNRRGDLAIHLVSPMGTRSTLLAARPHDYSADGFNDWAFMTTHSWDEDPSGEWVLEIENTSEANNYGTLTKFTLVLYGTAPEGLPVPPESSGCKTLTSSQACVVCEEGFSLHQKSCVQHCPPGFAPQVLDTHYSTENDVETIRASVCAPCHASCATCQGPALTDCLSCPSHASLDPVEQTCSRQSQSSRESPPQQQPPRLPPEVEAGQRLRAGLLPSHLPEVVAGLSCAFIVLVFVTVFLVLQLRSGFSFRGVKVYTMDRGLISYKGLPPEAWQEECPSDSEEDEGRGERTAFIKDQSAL
# Experiment: furin cleavage Z-score vs untreated control; higher = more cleavage, active = 3.5 or more, inactive = 1 or less, 8 variable residues between constant flanks
# Protocol: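 Multiplexed peptide-cDNA fusion cleavage assay. 8-mer variable peptides flanked by constant Cys-Ala (N-term) and Ala-Gly-Asn-Ala-Ser-Ala-Ser-Ala (C-term) and conjugated to a cDNA oligonucleotide were bead-immobilised via the N-terminus. They were treated with purified furin at a 1:10 enzyme:substrate ratio in 50 mM HEPES pH 7.5, 1 mM CaCl2, 100 mM NaCl for 7.5, 15 or 30 min. Released cDNA was counted by next-generation sequencing, and log counts versus no-furin controls were lowess-adjusted and converted to robust Z-scores.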
Sequence,furin cleavage Z-score (7.5 min),furin cleavage Z-score (15 min),furin cleavage Z-score (30 min)
B1,0.136 (inactive),0.13 (inactive),-0.0969 (inactive)
B2,-0.625 (inactive),-0.0837 (inactive),-0.768 (inactive)
B3,0.77 (inactive),0.336 (inactive),-0.402 (inactive)
B4,0.34 (inactive),1.98,2.59
B5,1.33,1.22,0.229 (inactive)
B6,5.85 (active),5.59 (active),7.18 (active)
B7,0.752 (inactive),1.27,2.47
B8,4.11 (active),6.31 (active),6.38 (active)
B9,0.521 (inactive),-0.358 (inactive),1.28
B10,3.25,3.55 (active),4.67 (active)
B11,1.54,0.787 (inactive),2.55
B12,0.0304 (inactive),1.97,1.07
B13,0.38 (inactive),0.0342 (inactive),0.112 (inactive)
B14,0.00297 (inactive),0.984 (inactive),0.871 (inactive)
B15,0.197 (inactive),-0.41 (inactive),-0.348 (inactive)
B16,5.56 (active),7.13 (active),6.85 (active)
B17,11.5 (active),12.2 (active),9.97 (active)
B18,-0.326 (inactive),2.8,0.74 (inactive)
B19,4.56 (active),7.7 (active),7.88 (active)
B20,-0.433 (inactive),-0.316 (inactive),0.927 (inactive)
B21,5 (active),6.53 (active),5.44 (active)
B22,0.0304 (inactive),0.61 (inactive),0.799 (inactive)
B23,-0.311 (inactive),-0.0498 (inactive),-0.157 (inactive)
B24,8.77 (active),10.3 (active),8.22 (active)

Sequence,furin cleavage Z-score (7.5 min),furin cleavage Z-score (15 min),furin cleavage Z-score (30 min)
B25,-0.0161 (inactive),-0.511 (inactive),-0.0787 (inactive)
B26,11.3 (active),13.3 (active),9.54 (active)
B27,11.1 (active),10.3 (active),8.39 (active)
B28,-0.475 (inactive),-2.1 (inactive),0.488 (inactive)
B29,12.2 (active),12 (active),9.3 (active)
B30,-0.934 (inactive),-0.574 (inactive),-1.27 (inactive)
B31,0.385 (inactive),1.46,0.778 (inactive)
B32,-0.863 (inactive),-1.63 (inactive),-0.815 (inactive)
B33,0.188 (inactive),1.13,0.153 (inactive)
B34,-0.371 (inactive),-0.858 (inactive),-0.127 (inactive)
B35,7.8 (active),8.93 (active),7.57 (active)
B36,5.59 (active),8.19 (active),6.71 (active)
B37,11.3 (active),11.8 (active),8.54 (active)
B38,0.687 (inactive),3.02,2.44
B39,-1.55 (inactive),-2.42 (inactive),-2.48 (inactive)
B40,6.35 (active),7.27 (active),4.76 (active)
B41,-0.125 (inactive),0.377 (inactive),-0.731 (inactive)
B42,-0.767 (inactive),0.357 (inactive),-1.09 (inactive)
B43,10.4 (active),11.5 (active),9.32 (active)
B44,1.46,0.662 (inactive),1.58
B45,2.25,3.02,4.23 (active)
B46,8.08 (active),8.31 (active),5.71 (active)
B47,0.267 (inactive),1.81,-1.35 (inactive)
B48,0.383 (inactive),0.938 (inactive),1.75
